Compound activity as filed in PubChem BioAssay.
TRPV1 ag – HTS Assay for Compounds that Act as Agonists of the Vanilloid Receptor 1. TRPV1-expressing cells, Fluo-8 calcium influx, agonist mode. activation, % at 8.33 µM. 0.19% of 320,000 active. AID 540275, 2011; in the data active means activation above about 80%; inconclusive means between about 30% and that limit
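TRPV1-expressing cells were cultured overnight at 35.5C and loaded with Fluo-8 calcium dye for 40 to 90 min at room temperature. After a 10 s baseline, compound was added and calcium influx was read kinetically for 3 min (ex 480/em 520 nm).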
TRPV1 potentiator – HTS Assay for Compounds that Act as Potentiators of the Vanilloid Receptor 1. Transient receptor potential cation channel subfamily V member 1 (Homo sapiens), Q8NER1. TRPV1-expressing cells, Fluo-8 calcium influx, capsaicin EC20 potentiation. potentiation, % at 8.33 µM. 0.02% of 320,000 active. AID 540277, 2011; in the data active means potentiation above about 80%; inconclusive means between about 30% and that limit
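Fluo-8 calcium influx in TRPV1-expressing cells, kinetic read (ex 480/em 520 nm). Compound added and read 3 min for agonist activity, followed by capsaicin at EC20 final and 2 min further read for enhancement.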
uPA surface inh – qHTS for Inhibitors of Cell Surface uPA Generation; cell surface uPA generation assay, qHTS; Potency, µM (top dose mostly 38.3 µM), hits mostly inhibitors; 0.31% of 330,000 active; active means well fitted inhibition curve with a large enough effect; inconclusive means small, poorly fitted or top-dose-only effect; inactive means no such curve, though single readings can be large or run the other way; tested in mouse RAW 264.7 cells; further: nearly all actives have a fitted effect of over 55% in size
RORg inh – qHTS for inhibitors of ROR gamma transcriptional activity; Drosophila S2 Gal4-RORgamma UAS-luciferase reporter, 20 h; Potency, µM (highest dose often 53.6 µM), hits mostly inhibitors; Nuclear receptor ROR-gamma (Mus musculus), P51450; AID 2551, 2010; 5.4% of 310,000 active; further: nearly all actives have a fitted effect of over 60% in size
Target sequence (P51450 whole entry, looked up, the tested form may be a part): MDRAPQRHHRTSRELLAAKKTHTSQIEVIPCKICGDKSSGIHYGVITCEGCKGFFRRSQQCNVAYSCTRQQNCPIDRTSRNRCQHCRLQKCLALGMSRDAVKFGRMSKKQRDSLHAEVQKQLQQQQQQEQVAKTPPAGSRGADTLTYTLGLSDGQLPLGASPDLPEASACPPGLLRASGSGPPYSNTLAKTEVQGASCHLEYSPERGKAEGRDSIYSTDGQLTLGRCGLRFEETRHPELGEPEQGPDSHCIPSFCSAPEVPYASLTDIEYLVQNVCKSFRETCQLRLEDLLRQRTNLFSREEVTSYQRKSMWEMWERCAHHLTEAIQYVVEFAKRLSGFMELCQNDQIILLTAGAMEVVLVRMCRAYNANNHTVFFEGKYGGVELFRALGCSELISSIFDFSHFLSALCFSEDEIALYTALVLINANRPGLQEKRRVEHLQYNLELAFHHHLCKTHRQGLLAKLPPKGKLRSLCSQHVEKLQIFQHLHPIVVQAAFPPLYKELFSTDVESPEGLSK
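Drosophila Schneider cells stably carrying a metallothionein-driven Gal4 DBD–ROR gamma fusion and a UAS-Photinus luciferase reporter were exposed to compound for 1 hr, then induced with copper sulfate (700 uM final) for 20 hr at ambient temperature before luminescence reading.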
Gal4-VP16 FLuc – VP16 counterscreen qHTS for inhibitors of ROR gamma transcriptional activity; AID 2546, 2010; 3.5% of 310,000 active; Potency, µM (top dose mostly 53.6 µM), hits mostly inhibitors; Drosophila S2 Gal4-VP16 UAS-luciferase, luminescence, 20 h;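 further: Gal4-VP16 expression switched on by copper sulfate through the metallothionein promoter; nearly all actives have a fitted effect of over 50% in size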
Large screens that a line does not name were inactive. In the library only some 5.8% were active in any assay of this set; here they are far more common. Unless noted, the call rests on the fitted dose curve; in most records, active means well fitted curve in the direction sought with a large enough effect; inconclusive means small, poorly fitted or top-dose-only effect, or another doubt; inactive means no such curve, though single readings can be large; an effect the other way counts as inactive or inconclusive.

CCCCn1c(SCC(=O)c2cc(OC)ccc2OC)nc2cc(S(N)(=O)=O)ccc21	TRPV1 ag inconclusive
CC(C)C(=O)Nc1cccc(NC(=S)NC(=O)c2ccc([N+](=O)[O-])cc2)c1	RORg inh 11µM, Gal4-VP16 FLuc inconclusive (no result: uPA surface inh)
CC(C)N(Cc1nccn1C)C(=O)c1cc(COc2ccc3ncccc3c2)on1	Gal4-VP16 FLuc inconclusive
COc1ccccc1NC(=O)Nc1ccc2c(c1)nc(C)n2C	RORg inh 10µM, Gal4-VP16 FLuc inconclusive
COc1cccc(/C=C/C(=O)c2cccc([N+](=O)[O-])c2)c1	Gal4-VP16 FLuc 4.5µM
O=C(CC(SCc1ccco1)c1ccc(O)cc1)c1cccs1 (configuration not stated)	RORg inh 0.89µM
Cc1ccc2oc(Nc3nc(C)c(C)c(C)n3)nc2c1	RORg inh inconclusive
CC(C)(C)OC(=O)NCCCC[C@H](NC(=O)c1[nH]cnc1C(=O)Nc1ccc(Cl)cc1)C(=O)OC(C)(C)C	uPA surface inh inconclusive, RORg inh inconclusive, Gal4-VP16 FLuc inconclusive
COc1ccc(CCNS(=O)(=O)c2ccc(N3CCCC3=O)cc2)cc1	none (no result: TRPV1 ag, TRPV1 potentiator, RORg inh, Gal4-VP16 FLuc)
Cc1[nH]n2c(=O)cc(C(C)C)nc2c1-c1ccccc1	RORg inh 11µM, Gal4-VP16 FLuc inconclusive
Cc1cc(C(=O)CSc2nnc(-c3ccccc3)n2-c2ccccc2)c(C)n1-c1ncn[nH]1	none
COc1ccc2[nH]c(C)c(CCNC(=S)Nc3cc(C)cc(C)c3)c2c1	RORg inh 2.2µM, Gal4-VP16 FLuc 11µM
COc1ccc(NC(=O)c2nc[nH]c2C(=O)N[C@H](C)c2ccccc2)cc1	RORg inh 6.3µM, Gal4-VP16 FLuc 7.9µM
N#CC1=C(Nc2ccccc2Cl)SC(c2ccccc2O)NC1=O (configuration not stated)	RORg inh 13µM, Gal4-VP16 FLuc inconclusive
S=C(NCc1ccco1)Nc1cc(Cl)c(Cl)cc1Cl	TRPV1 ag inconclusive, RORg inh inconclusive, Gal4-VP16 FLuc inconclusive
COc1ccc(NC(=S)N(CCc2ccc(OC)c(OC)c2)Cc2ccccn2)cc1	RORg inh inconclusive
COCCNc1nc(C)nc2c1nc(-c1ccccc1)n2CCN1CCCCC1	none (no result: TRPV1 ag, TRPV1 potentiator, uPA surface inh)
O=C(OC1Cc2c(O)cc(O)cc2OC1c1cc(O)c(O)c(O)c1-c1c(C2Oc3cc(O)cc(O)c3CC2OC(=O)c2cc(O)c(O)c(O)c2)cc(O)c(O)c1O)c1cc(O)c(O)c(O)c1 (configuration not stated)	none (no result: TRPV1 ag, TRPV1 potentiator, uPA surface inh)
CC(C)(C)c1ccccc1OCC(=O)NCCCn1ccnc1	none
COc1ccc(OC)c(/C=N/NC(=O)c2csc3ccccc23)c1	RORg inh 13µM
Cc1ccc(-c2nc(Nc3cccc(C)c3)sc2CC(=O)O)cc1	RORg inh 11µM
CCOc1ccc(C(=O)NCC(=O)OCCN2C(=O)c3ccccc3C2=O)cc1OCC	none (no result: RORg inh, Gal4-VP16 FLuc)
Cc1ccc(C(=O)N2CCN(c3ncccn3)CC2)cc1	none
Cc1c(N/C(=N/S(=O)(=O)c2ccc(Cl)cc2)c2ccccc2)c(=O)n(-c2ccccc2)n1C	none (no result: uPA surface inh)
Cc1ccc2nc(NC(=O)c3ccc4c(c3)OCO4)sc2c1	TRPV1 ag 81.8, RORg inh 7.94µM, Gal4-VP16 FLuc inconclusive
O=C(/C=C/c1ccccc1Cl)Nc1cccc(O)c1	TRPV1 ag inconclusive, uPA surface inh 4.5µM, RORg inh 0.32µM, Gal4-VP16 FLuc 2.5µM
CN1CCSc2ccc(C(=O)Nc3cccc(F)c3)cc21	TRPV1 ag inconclusive, Gal4-VP16 FLuc inconclusive
COC(=O)c1ccc(N)c(N=CC2=C(O)CC(C)(C)CC2=O)c1	RORg inh 13µM, Gal4-VP16 FLuc inconclusive
C=CCS/C(N)=N\N=C\c1cc(Br)cc([N+](=O)[O-])c1O	RORg inh 0.316µM, Gal4-VP16 FLuc 3.16µM (no result: TRPV1 ag, TRPV1 potentiator)
Cc1cccnc1NC(=O)CNC(=O)C12CC3CC(CC(C3)C1)C2	uPA surface inh inconclusive (no result: RORg inh, Gal4-VP16 FLuc)
Cc1c(O)ccc(/C=N/Nc2nc(-c3cccnc3)nc3ccccc23)c1O	uPA surface inh inconclusive, RORg inh 4.5µM, Gal4-VP16 FLuc 18µM
O=C(NC(=S)Nc1ccccc1Cl)c1cncc(Br)c1	RORg inh 2.5µM, Gal4-VP16 FLuc 4.5µM
O=C(N/N=C/c1c[nH]c2ccccc12)c1[nH]c2ccc(Br)cc2c1-c1ccccc1	uPA surface inh inconclusive, RORg inh 16µM, Gal4-VP16 FLuc inconclusive
COc1ccc(NC2=NC(=S)N(c3ccc(C)cc3)C23CCCCC3)cc1	RORg inh 0.56µM (no result: TRPV1 ag, TRPV1 potentiator)
